Source: PubChem
EP2 modulator: EP2 receptor modulators, cAMP readout, primary screen, cell-based, HTRF cAMP, PGE2 stimulation | Prostaglandin E2 receptor EP2 subtype (Homo sapiens), P43116 | EP2-expressing cells, cAMP HTRF FRET, PGE2 co-stimulation | induction, % at 25 µM | 0.83% of 260,000 active | AID 940, 2007;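 active = compounds whose cAMP rise, as percent of the full-agonist control response, exceeds 60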;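 also: rat C6 glioma line stably carrying human EP2 under a CMV promoter; the protocol text gives 20 µM as final concentration; 100% = response of wells given 1 µM PGE2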
PGE2 EP2 inh: human EP2 receptor antagonists, primary screen, TR-FRET cAMP, C6 glioma cells; inhibition, % at 25 µM; Prostaglandin E2 receptor EP2 subtype (Homo sapiens), P43116; C6 glioma cells expressing human EP2; cells stimulated with saturating PGE2; 0.52% of 260,000 active; AID 1422, 2008;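 active = percent inhibition above 40 after rounding to a whole number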;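 also: rat C6 glioma host cells with rolipram phosphodiesterase inhibitor present; the protocol text gives 20 µM as final concentration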
S1P3 antagonist: S1P3 receptor antagonists, primary screen, cell-based; Sphingosine 1-phosphate receptor 3 (Homo sapiens), Q99500; CHO S1P3 NFAT-BLA reporter, FRET fluorescence, antagonist mode; inhibition, % at 4.98 µM; 0.27% of 170,000 active; AID 485, 2006;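 active = inhibition above the plate cutoff, the mean inhibition of test wells on that plate plus 3 SD, cut at about 28% in these data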;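 also: cells challenged with S1P at its EC80 of 0.8 µM; blue over green emission ratio from cleaved BLA substrate after 4 h stimulation; 0% = S1P-stimulated wells and 100% = unstimulated DMSO-only wells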
Cl transport mod: KCC2 cotransporter modulators, thallium flux, primary screen, cell-based, HEK293 KCC2, FluoZin-2 fluorescence, MLSMR; AID 1456, 2008; KCC2 cells, thallium flux FluoZin-2 fluorescence; 2.2% of 190,000 active; B-score of Tl+ flux slope (higher = more flux/activation; lower = inhibition) at 10 µM;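 active = thallium flux slope and its plate-corrected score both differing from the plate sample mean at a set confidence after two filtering rounds, in either direction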;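 also: slope of fluorescence scaled to starting intensity during 10 to 20 s after thallium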
Target sequence (Q9H2X9 whole entry, looked up): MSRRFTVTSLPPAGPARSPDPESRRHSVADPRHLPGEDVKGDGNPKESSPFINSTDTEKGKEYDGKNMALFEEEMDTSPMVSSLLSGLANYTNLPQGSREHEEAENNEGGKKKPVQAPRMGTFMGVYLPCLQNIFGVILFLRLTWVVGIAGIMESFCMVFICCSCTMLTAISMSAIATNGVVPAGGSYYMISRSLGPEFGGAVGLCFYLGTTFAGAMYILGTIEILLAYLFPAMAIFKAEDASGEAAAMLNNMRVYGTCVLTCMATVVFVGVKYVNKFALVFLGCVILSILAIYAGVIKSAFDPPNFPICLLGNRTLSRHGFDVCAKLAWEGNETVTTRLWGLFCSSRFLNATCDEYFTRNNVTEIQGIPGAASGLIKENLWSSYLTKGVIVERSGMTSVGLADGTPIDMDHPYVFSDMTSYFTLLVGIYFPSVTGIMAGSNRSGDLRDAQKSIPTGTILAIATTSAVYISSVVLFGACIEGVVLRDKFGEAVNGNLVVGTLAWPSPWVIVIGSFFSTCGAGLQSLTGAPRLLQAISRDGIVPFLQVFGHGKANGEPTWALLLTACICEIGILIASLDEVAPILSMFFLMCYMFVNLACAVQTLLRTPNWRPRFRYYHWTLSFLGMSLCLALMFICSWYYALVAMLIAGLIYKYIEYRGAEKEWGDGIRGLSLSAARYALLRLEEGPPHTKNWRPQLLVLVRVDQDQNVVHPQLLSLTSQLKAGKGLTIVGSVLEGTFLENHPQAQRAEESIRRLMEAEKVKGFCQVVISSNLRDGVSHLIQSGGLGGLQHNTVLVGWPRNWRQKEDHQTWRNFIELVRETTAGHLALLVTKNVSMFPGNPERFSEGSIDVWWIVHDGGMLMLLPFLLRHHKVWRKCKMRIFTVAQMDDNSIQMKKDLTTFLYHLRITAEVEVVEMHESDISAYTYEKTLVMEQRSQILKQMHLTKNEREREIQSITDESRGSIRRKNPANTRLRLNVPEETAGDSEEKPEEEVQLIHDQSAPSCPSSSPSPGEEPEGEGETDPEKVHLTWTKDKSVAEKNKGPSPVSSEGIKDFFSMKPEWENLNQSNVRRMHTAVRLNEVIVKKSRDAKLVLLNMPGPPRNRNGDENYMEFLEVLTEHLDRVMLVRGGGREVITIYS
KCC2 sec1: KCC2 modulators in sodium-free buffer, confirmation, cell-based, HEK293 KCC2, thallium flux, secondary assay; shares compounds with Cl transport mod; FluoZin2 fluorescence; stronger effect = higher value; normalised thallium flux (F/F0 slope) at 10 µM; 15% of 3,700 active;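 active = thallium flux slope above the same plate's solvent-only control mean plus 3 SD; inconclusive = the two replicate wells disagree; inactive = no significant difference from solvent-only control wells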
KCC2 bumet counter: thallium flux persisting under bumetanide in KCC2 cells, confirmation, counter-screen for KCC2 modulator project, cell-based, HEK293 KCC2, FluoZin2, secondary assay 3 | shares compounds with Cl transport mod | HEK293-KCC2 + bumetanide/ouabain; stronger effect = higher value | normalized thallium flux at 10 µM | 49% of 3,700 active;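 active = thallium entry rate above the same plate's blocked-transporter control wells by more than 3 SD; inconclusive = the two repeat wells disagree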;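 also: raw slope of fluorescence over initial fluorescence between 10 and 20 s after thallium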
KCC2 sec2: KCC2 modulators without ouabain present, confirmation, cell-based, HEK293 KCC2, thallium flux, FluoZin2, secondary assay 2; shares compounds with Cl transport mod; thallium flux FluoZin2 fluorescence; actives lie on both sides; F/F0 rise rate, 10–20 s post-thallium; normalized thallium flux at 10 µM; 23% of 3,700 active; AID 1715, 2009;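 active = thallium flux slope more than 3 SD above or below the plate's solvent-only control mean, mostly below; inconclusive = the two repeat wells disagreed; inactive = no significant shift from solvent-only controls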;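 also: raw slope with 0.1% DMSO as baseline and bumetanide as block control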
HEK293 Tl flux: thallium flux modulation in parental HEK cells, confirmation, counter-screen for KCC2 modulator project, cell-based, counterscreen 1 | 46% of 3,700 active | thallium flux rate (normalised fluorescence) at 10 µM | shares compounds with Cl transport mod | HEK293 parental cells, thallium flux FluoZin2, ouabain; baseline-ratio fluorescence slope, 10–20 s after thallium;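 active = thallium flux rate significantly above the same plate's solvent-only control wells, beyond their mean plus 3 SD; inconclusive = the two replicate wells gave conflicting results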
KCC2 ouabain: KCC2 inhibitors and activators, ouabain retest, confirmation, HEK-KCC2 cells. raw Tl+ flux slope (below DMSO = inhibition, above = activation) at 10 µM. AID 1717, 2009. 48% of 3,700 active. shares compounds with Cl transport mod. HEK293-KCC2, thallium flux FluoZin2 fluorescence; bidirectional: low = inhibitor, high = activator;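 active = thallium flux slope beyond 3 SD from same-plate DMSO control mean in most replicates, usually higher, sometimes lower; inconclusive = repeat tests gave conflicting results; inactive = no significant difference from controls in most replicates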;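 also: slope of initial-normalized fluorescence between seconds 10 and 20 after thallium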
HEK counter2: native HEK Tl+ uptake effects, second counter-screen – HEK cells, counterscreen 2, counter-screen for KCC2 modulator project, confirmation | thallium flux slope at 10 µM | HEK293 parental, thallium flux FluoZin-2 fluorescence slope | AID 1718, 2009 | shares compounds with Cl transport mod | 33% of 3,700 active;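 active = thallium flux slope above the same plate's solvent-control mean plus 3 SD in both duplicate wells; inconclusive = duplicate wells that disagreed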;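 also: run without ouabain in cells lacking the KCC2 cotransporter; slope of fluorescence scaled to its starting value between 10 and 20 s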
An asterisk follows results filed as active. Sampled rows, rich in hits. Any-hit rate of the full collection: about 3.1%.

COc1ccc(C(=O)CSc2nnnn2Cc2ccccc2)cc1 was read as EP2 modulator -51.1, PGE2 EP2 inh 17.2, S1P3 antagonist 9.8, Cl transport mod -6.37*, KCC2 sec1 0.00482, KCC2 bumet counter 0.00744*, KCC2 sec2 0.0248*, HEK293 Tl flux 0.00761, KCC2 ouabain inconclusive and HEK counter2 0.0116.
`C/C(=N\O)c1ccc(Cl)c(Cl)c1` gave EP2 modulator -33.3, PGE2 EP2 inh 4.5, S1P3 antagonist -4.4 and Cl transport mod -0.032.
Screening COc1ccc(C2CC(C(F)(F)F)n3ncc(C(=O)O)c3N2)cc1OC (configuration not stated) returned EP2 modulator 1.9, PGE2 EP2 inh 12.9, S1P3 antagonist 11.6 and Cl transport mod -0.376.
Cc1ccc(-c2ccc(SCC(=O)N3CCCc4ccccc43)nn2)cc1 was read as EP2 modulator 34.8, PGE2 EP2 inh 5.4, S1P3 antagonist -10.9 and Cl transport mod -2.26.
For Cc1ccc2cc(C(c3nnnn3CC3CCCO3)N3CCCC(C)C3)c(=O)[nH]c2c1C (configuration not stated) the results were EP2 modulator -54.3 and PGE2 EP2 inh 4.5.
For CCn1nc(C)c(/C=N/NC(=S)Nc2ccc(Cl)cc2Cl)c1C the results were EP2 modulator -21.1, PGE2 EP2 inh 7.4, S1P3 antagonist 11.4, Cl transport mod 4.47*, KCC2 sec1 0.00815, KCC2 bumet counter 0.0105*, KCC2 sec2 0.031, HEK293 Tl flux 0.0084*, KCC2 ouabain inconclusive and HEK counter2 inconclusive.
CCOC(=O)CCN(Cc1cccs1)S(=O)(=O)c1ccc(F)cc1 was read as EP2 modulator 43.1, PGE2 EP2 inh 5.1 and Cl transport mod -0.0245.
For COc1ccc(CCNc2oc(COc3ccccc3F)nc2C#N)cc1OC the results were EP2 modulator -36.8, PGE2 EP2 inh 21.2, S1P3 antagonist 34.8, Cl transport mod -4.04*, KCC2 sec1 0.00615, KCC2 bumet counter inconclusive, KCC2 sec2 0.0265*, HEK293 Tl flux 0.00624*, KCC2 ouabain 0.015* and HEK counter2 inconclusive.
For COc1ccc(CCNC(=O)CSc2nnc3c(C)cc4cc5c(cc4n23)OCCO5)cc1OC the results were EP2 modulator -1.4 and PGE2 EP2 inh 12.7.
Screening CCOc1cccc(C2C3=C(CC(C)(C)CC3=O)N(C)C3=C2C(=O)CC(C)(C)C3)c1 returned EP2 modulator 25.7 and PGE2 EP2 inh 5.3.
Screening S=c1[nH]nc(-c2ccco2)n1/N=C/c1cccc(Cl)c1 returned EP2 modulator -12.6, PGE2 EP2 inh 9.2, S1P3 antagonist -9.7, Cl transport mod 9.19*, KCC2 sec1 0.0179, KCC2 bumet counter 0.0139*, KCC2 sec2 0.0312, HEK293 Tl flux 0.0123*, KCC2 ouabain 0.0219* and HEK counter2 0.0155*.
Screening CCOc1c(Cl)cc(C2C(C#N)=C(N)Oc3n[nH]c(C)c32)cc1Cl (configuration not stated) returned EP2 modulator -94.0 and PGE2 EP2 inh 17.1.
For CCOC(=O)C1=C(O)CSC1=NC(=O)c1ccc(OC)cc1 the results were EP2 modulator -36.6 and PGE2 EP2 inh 5.8.
COc1ccc(CCNS(=O)(=O)c2ccc(C(=O)N3CCc4ccccc43)cc2)cc1OC was read as EP2 modulator -33.1 and PGE2 EP2 inh 8.1.
`Cc1c(C(=O)O)sc(=S)n1CCOc1ccccc1` gave EP2 modulator 28.9, PGE2 EP2 inh 2.9, S1P3 antagonist 9.9, KCC2 sec1 0.00719, KCC2 bumet counter 0.00496, KCC2 sec2 0.0241*, HEK293 Tl flux 0.00664, KCC2 ouabain 0.0149* and HEK counter2 0.0101.
`CC1CN(c2nc3c(c(=O)[nH]2)CCN(C2CCCCC2)C3)CC(C)O1` (configuration not stated) gave EP2 modulator -5.9.
For COC(=O)[C@H]1CN(C(=O)c2cnccn2)C[C@@H]1c1ccc(F)cc1 the results were EP2 modulator -18.1.
For Cc1ccc(-c2csc(NC(=S)NC(=O)c3ccco3)n2)cc1 the results were EP2 modulator 4.2, PGE2 EP2 inh 4.0, S1P3 antagonist 3.3, Cl transport mod 32.3*, KCC2 sec1 0.0157*, KCC2 bumet counter 0.0469*, KCC2 sec2 0.0319, HEK293 Tl flux 0.0279*, KCC2 ouabain 0.0394* and HEK counter2 0.0132*.
Oc1oc(-c2cccc3ccccc23)nc1C=NCc1ccccc1 was read as EP2 modulator 17.8, PGE2 EP2 inh 7.7, S1P3 antagonist 3.8 and Cl transport mod 0.0231.
Screening CCOc1ccc2nc(N3C(=O)/C(=C/c4ccc(Cl)cc4)NC3=S)sc2c1 returned EP2 modulator 10.7, PGE2 EP2 inh 11.2, S1P3 antagonist 7.8, Cl transport mod 18.8*, KCC2 sec1 0.00725, KCC2 bumet counter 0.0455*, KCC2 sec2 0.0493*, HEK293 Tl flux 0.0628*, KCC2 ouabain 0.0483* and HEK counter2 0.0466*.
`COc1ccc(-c2nc(=S)c3ccc4ccccc4c3[nH]2)cc1` gave EP2 modulator 20.6, PGE2 EP2 inh 6.1, S1P3 antagonist 3.2, Cl transport mod 78.7*, KCC2 sec1 0.0216*, KCC2 bumet counter 0.113*, KCC2 sec2 0.0478*, HEK293 Tl flux 0.0857*, KCC2 ouabain 0.0799* and HEK counter2 0.0398*.
